T cruzi growth-1 – inhibitors of T. cruzi proliferation; AID 624255; T. cruzi beta-gal in NIH3T3, GalScreen luminescence, 90 h; 77,000 compounds, 5.9% hits; inhibition, % at 8.34 µM;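 active means mean inhibition above about 93%, with at least 55% of replicates each passing it, limit read from the data, passing the limit was not always enough; inconclusive means only one of those two conditions holds; inactive means neither condition holds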
Pf Dd2 growth – blocks growth of Plasmodium falciparum Dd2 parasites; P. falciparum Dd2 growth, SYBR Green, 72 h; hits give low values; activity change, % at 10 µM; 94,000 compounds, 2.3% hits; in the data active means activity change below about -80%; inconclusive means no clear call, values can overlap the other calls
C diff HTS – blocks growth of Clostridium difficile. AID 1259249. Clostridium difficile clinical isolate growth, OD600, 24 h; hits give low values. 86,000 compounds, 0.25% hits. growth activity, negative = inhibition, % at 16 µg/mL (by protocol);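 active means mean growth activity at or below -80% and every replicate also at or below -80%; inconclusive means mean at or below -80% but some replicate above -80%; inactive means mean growth activity above -80%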;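 further: 0% = DMSO wells and -100% = levofloxacin 16 µg/mL wells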
T cruzi growth-2 – Trypanosoma cruzi proliferation inhibition. shares compounds with T cruzi growth-1. T. cruzi beta-gal in NIH3T3, GalScreen luminescence, 90 h. inhibition, % at 8.35 µM. 5,600 compounds, 72% hits. AID 651739;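 active means mean replicate inhibition above about 95% and at least 55% of replicates individually reaching it, limit read from the data; inconclusive means only one of the two criteria is met; inactive means neither criterion is met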
T cruzi growth-3 – inhibitors of T. cruzi proliferation. AID 651740. shares compounds with T cruzi growth-1. T. cruzi beta-gal in NIH3T3, GalScreen luminescence, 90 h. 5,600 compounds, 21% hits. inhibition, % at 2.09 µM;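 active means mean inhibition above about 95%, with at least 55% of replicates also reaching it, limit read from the data; inconclusive means meets just one of the two conditions; inactive means meets neither condition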;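 further: plate controls were neutral control median for no effect and positive control median for full effect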
3T3 cytotox – cytotoxicity in mouse NIH/3T3 fibroblasts | shares compounds with T cruzi growth-1 | NIH/3T3 viability, CellTiter-Glo ATP luminescence, 90 h | cytotoxicity (signal decrease), % at 8.35 µM | 5,600 compounds, 14% hits | AID 651742;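 active means mean signal decrease across replicates above about 35% based on untreated-well scatter, with enough replicates individually passing, limit read from the data; inconclusive means no rule stated though some were filed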;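 further: 0% = median of neutral control wells and 100% = median of positive control wells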
3T3 cytotox 2 – kills mouse NIH/3T3 fibroblasts; shares compounds with T cruzi growth-1; NIH/3T3 viability, CellTiter-Glo ATP luminescence, 90 h; inhibition, % at 24.9 µM; 5,600 compounds, 56% hits; AID 651744;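 active means mean loss of cell viability signal at or above a set limit, and enough replicates individually reaching it; inconclusive means meets only the mean limit or only the replicate share; inactive means meets neither condition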;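 further: 0% = median of neutral control wells and 100% = median of positive control wells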
An asterisk follows results filed as active; ? = inconclusive; . = no result shown. Compounds with a hit are over-represented: about 6.7% of the library has one in this group of screens.

SMILES | T cruzi growth-1 | Pf Dd2 growth | C diff HTS | T cruzi growth-2 | T cruzi growth-3 | 3T3 cytotox | 3T3 cytotox 2
COc1cccc(C(=O)Nc2ccc3c(c2)OC[C@@H](C)N(CC2CC2)C[C@@H](C)[C@H](OC)CN(C)C3=O)c1 | 13 | -40 | -2 | . | . | . | .
C[C@@H]1CN([C@H](C)CO)C(=O)Cc2cc(NC(=O)c3ccncc3)ccc2O[C@@H]1CN(C)Cc1ccc(C(=O)Nc2ccccc2N)cc1 | . | -75 | 6 | . | . | . | .
CN(C)C(=O)c1cccc(-c2ccc([C@@H]3[C@H](CO)N4CCCCN(Cc5cccnc5)C[C@@H]34)cc2)c1 | 13 | -5 | -5 | . | . | . | .
COc1ccc(S(=O)(=O)Nc2cccc3c2O[C@@H](CN(C)Cc2ccc(C(=O)Nc4ccccc4N)cc2)[C@H](C)CN([C@H](C)CO)C3=O)cc1 | . | -34 | 8 | . | . | . | .
C/C=C/c1cnc2c(c1)C(=O)N([C@@H](C)CO)C[C@@H](C)[C@H](CN(C)C(=O)c1cccc(F)c1)O2 | . | -20 | 1 | . | . | . | .
C[C@@H]1CCCCO[C@@H](CN(C)S(=O)(=O)c2cccs2)[C@H](C)CN([C@@H](C)CO)C(=O)c2cc(N(C)C)ccc2O1 | 33 | . | -1 | . | . | . | .
C[C@H](CO)N1C[C@H](C)[C@H](CN(C)Cc2ccccc2)Oc2ncc(C#Cc3cccnc3)cc2C1=O | 101* | -20 | . | 70 | 15 | 15 | 33
COc1ccc2c3c([nH]c2c1)[C@@H](CO)N(C(=O)c1cnccn1)CC31CCN(S(C)(=O)=O)CC1 | . | 25 | 5 | . | . | . | .
COCC#Cc1ccc2c(c1)O[C@H](CN(C)C(=O)c1ccccc1)[C@@H](C)CN([C@H](C)CO)S2(=O)=O | 31 | -46 | -3 | . | . | . | .
COc1ccc(NC(=O)Nc2ccc3c(c2)C(=O)N([C@@H](C)CO)C[C@H](C)[C@H](CN(C)Cc2ccc4c(c2)OCO4)OCCCC[C@H](C)O3)cc1 | 118* | -77 | 9 | 102* | 103* | 40* | 43*
O=C(C[C@H]1C[C@@H]2c3cc(NC(=O)NC4CCCCC4)ccc3O[C@@H]2[C@H](CO)O1)NC1CCCCC1 | . | 7 | -3 | . | . | . | .
COCC(=O)N1CCCCN2[C@@H](CO)[C@@H](c3ccc(-c4ccccc4)cc3)[C@@H]2C1 | 90 | 0 | 2 | . | . | . | .
CC(C)NC(=O)N(C)C[C@H]1Oc2cc(C#Cc3ccc(F)cc3)ccc2S(=O)(=O)N([C@@H](C)CO)C[C@@H]1C | 84 | -46 | 5 | . | . | . | .
C[C@@H]1CN([C@@H](C)CO)C(=O)c2cc(NC(=O)c3ccncc3)ccc2O[C@H]1CN(C)Cc1ccc(Cl)c(Cl)c1 | 51 | -14 | -11 | . | . | . | .
COCC(=O)N1[C@H](C(=O)Nc2ccccc2)[C@@H](CO)[C@@H]2Cn3c(ccc(-c4ccc(F)cc4)c3=O)[C@@H]21 | 10 | 7 | 0 | . | . | . | .
C[C@H](CO)N1C[C@H](C)[C@@H](CN(C)C(=O)C2CC2)Oc2cc(C#Cc3ccncc3)ccc2S1(=O)=O | 123* | -33 | . | -15 | 17 | -10 | 62*
COc1ccc(C#Cc2ccc([C@@H]3[C@H]4CN(C(=O)c5cccnc5)CC(=O)N4[C@H]3CO)cc2)cc1 | . | -44 | -2 | . | . | . | .
OC[C@H]1[C@@H](c2ccc(C#CC3(O)CCCC3)cc2)[C@H]2CN(Cc3cccnc3)CCCCN21 | 103* | 23 | 0 | 49 | -43 | 2 | 4
CCCC#Cc1ccc([C@H]2[C@H](C#N)N(S(=O)(=O)c3cccc(F)c3)[C@H]2CO)cc1 | 98* | -35 | 2 | 103* | 105* | 7 | 59*
C[C@H](CO)N1C[C@H](C)[C@H](CN(C)S(=O)(=O)c2ccccc2F)OCc2ccccc2-c2c(n(C)c3ccccc23)C1=O | 99* | -87* | 5 | 104* | 83 | 44* | 97*
CC(C)CC#Cc1ccc2c(c1)O[C@H](CN(C)Cc1cncnc1)[C@@H](C)CN([C@@H](C)CO)S2(=O)=O | 111* | -31 | -9 | 101* | 101* | ? | 98*
Cn1cnc(S(=O)(=O)N2CCCCN3[C@H](CO)[C@@H](c4ccc(-c5ccccc5)cc4)[C@H]3C2)c1 | 98* | 14 | -9 | 40 | -33 | -7 | -5
C[C@@H]1CN([C@H](C)CO)C(=O)c2cccc(NC(=O)c3ccc(-c4nccs4)cc3)c2O[C@@H]1CN(C)C(=O)Nc1ccccc1 | 46 | -33 | -3 | . | . | . | .
CN1CCCCN2[C@H](CO)[C@H](c3ccc(-c4cccnc4)cc3)[C@@H]2C1 | ? | -64 | -3 | 76 | 33 | 2 | -13
COc1ccc(NC(=O)N(C)C[C@@H]2OCc3ccccc3-c3c(n(C)c4ccccc34)C(=O)N([C@@H](C)CO)C[C@@H]2C)cc1 | 25 | -67 | . | . | . | . | .
SMILES | T cruzi growth-1 | Pf Dd2 growth | C diff HTS | T cruzi growth-2 | T cruzi growth-3 | 3T3 cytotox | 3T3 cytotox 2
C[C@@H]1CN([C@H](C)CO)C(=O)c2cc(NC(=O)Nc3cccc4ccccc34)ccc2O[C@@H](C)CCCCO[C@@H]1CN(C)Cc1ccccc1 | . | -66 | 24 | . | . | . | .
C[C@@H]1CN([C@H](C)CO)C(=O)c2cc(NC(=O)c3ccccc3)ccc2O[C@@H](C)CCCCO[C@H]1CN(C)C(=O)Nc1ccc(F)cc1 | 70 | -45 | 2 | . | . | . | .
O=C(Nc1cc(F)ccc1F)N1CCCCN2[C@H](CO)[C@H](c3ccc(-c4cncnc4)cc3)[C@@H]2C1 | 115* | 21 | -4 | 54 | 31 | 23 | 19
C[C@@H]1CCCCO[C@@H](CN(C)C(=O)Nc2cccc3ccccc23)[C@H](C)CN([C@H](C)CO)C(=O)c2cc(NC(=O)C3CCCCC3)ccc2O1 | 78 | -77 | 7 | . | . | . | .
Cc1ccc(S(=O)(=O)N(C)C[C@H]2OCCCC[C@@H](C)Oc3ccc(NC(=O)Nc4ccccc4)cc3C(=O)N([C@H](C)CO)C[C@H]2C)cc1 | 113* | -87* | 1 | 109* | 108* | -8 | 7
CCNC(=O)C[C@H]1CC[C@@H]2[C@@H](COc3ccc(NC(=O)Nc4ccc(F)cc4)cc3C(=O)N2C)O1 | 4 | 0 | 7 | . | . | . | .
C/C=C/c1ccc([C@@H]2[C@@H](CO)N3CCCCN(C(=O)Nc4ccc(F)cc4)C[C@@H]23)cc1 | 97* | -36 | 37 | 108* | 39 | 17 | 74*
COc1cccc(-c2ccc3c(c2)[C@@H]2[C@@H](CCN2S(=O)(=O)c2ccccc2C)[C@H](CO)N3C)c1 | 87 | 4 | -1 | . | . | . | .
C[C@@H]1CN([C@H](C)CO)C(=O)c2c(c3ccccc3n2C)-c2ccccc2CO[C@@H]1CN(C)Cc1ccc(Oc2ccccc2)cc1 | . | -71 | 10 | . | . | . | .
CC(C)CC#Cc1ccc2c(c1)O[C@@H](CN(C)C(=O)C1CCC1)[C@@H](C)CN([C@H](C)CO)S2(=O)=O | 76 | -44 | 6 | . | . | . | .
COc1ccccc1C#Cc1ccc([C@@H]2[C@H](C#N)N(C(=O)C3CCC3)[C@H]2CO)cc1 | ? | -52 | 3 | 103* | 111* | 31 | 28*
